The campaign covered roughly 71,000 compounds. About 65 (0.09%) were called active. The sample holds actives, similar compounds and a random draw of the others, so the mix is not that of the screen. Values without a mark were called inactive. Calls come from the whole dose curve; as a rule, active = well fitted curve in the direction sought with a large enough effect; inconclusive = small, poorly fitted or top-dose-only effect; inactive = flat fitted curve, though single readings scatter.
target: Beta-lactamase (Escherichia coli (strain K12)) (UniProt P00811); assay: Promiscuous and Specific Inhibitors of AmpC Beta-Lactamase (assay with detergent); conditions: purified AmpC, nitrocefin hydrolysis with detergent; series mostly up to 28.7 µM; activity change, negative = inhibition: at the top concentration
Sequence (P00811 whole entry, looked up): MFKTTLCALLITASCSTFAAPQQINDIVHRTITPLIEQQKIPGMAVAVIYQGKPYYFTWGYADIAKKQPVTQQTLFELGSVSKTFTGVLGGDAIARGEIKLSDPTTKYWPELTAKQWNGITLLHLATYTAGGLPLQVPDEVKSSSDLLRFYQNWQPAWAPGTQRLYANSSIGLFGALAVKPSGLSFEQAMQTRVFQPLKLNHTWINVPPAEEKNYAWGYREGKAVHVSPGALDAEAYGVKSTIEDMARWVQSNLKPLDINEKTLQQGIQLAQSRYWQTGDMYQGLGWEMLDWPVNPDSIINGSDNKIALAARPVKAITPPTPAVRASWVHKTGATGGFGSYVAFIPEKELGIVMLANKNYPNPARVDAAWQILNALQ
Protocol: NIH Molecular Libraries Screening Centers Network [MLSCN]
NIH Chemical Genomics Center [NCGC]
PI Name: Shoichet, Brian K.
This aggregation profiling approach exploits the sensitivity of aggregate formation to detergent. Inhibition of b-lactamase is measured in the presence and absence of 0.01% Triton X-100. This particular assay had the prescence of 0.01% Triton X-100. See Pubchem assay "Promiscuous and Specific Inhibitors of AmpC Beta-Lactamase (assay without detergent)" for related screen. Compounds that inhibit only in the absence of detergent are considered likely promiscuous aggregators.
A screen of 1,030 compounds was performed in Brian Shoichet's lab in 96-well format. AmpC activity was measured by following the absorbance at 480 nm. Nitrocefin is a chromogenic substrate: while nitrocefin is yellow (lmax 390 nm), the product of its hydrolysis is red (lmax 486 nm, 17,000 M-1). AmpC beta lactamase was provided by Brian Shoichet and Brian Feng, UCSF.
NCGC Assay Protocol Summary:
20 mM phosphate buffer, pH 7.0
Triton X-100: No Detergent screen: 0.0001%, Detergent screen: 0.01%.
Buffer in columns 3 and 4 as negative control (no enzyme).
5.3 nM AmpC in columns 1, 2, 5-48. Titration of UCSF compound 9 control (from 10 mM, then 1:2) pin-transferred to column 2. Column 1 is neutral (100% activity).
Six uL of reagents were dispensed to 1536-well Greiner black clear bottom plates. Compounds and controls (23 nL) were transferred via Kalypsys PinTool. The plates were incubated for 15 min at room temperature, and then 2 uL of 800 uM solution of nitrocefin was added to start the reaction. The plates were immediately transferred to and read every 20 seconds for 4 min on ViewLux (Perkin-Elmer) High-throughput CCD imager using 480 nm absorbance protocol. During dispense, reagent bottles were kept submerged into 4 deg C water bath.
Keywords: NIH Roadmap, MLSCN, MLI, MLSMR, qHTS, NCGC, AmpC Beta-Lactamase, Aggregation
% is set by controls: 0 for no effect and ±100 for the full control effect.

SMILES | activity change, negative = inhibition
Nc1nonc1-c1noc(-c2ccc(Br)o2)n1 | -1.42%
CCOC(=O)c1cccc(NC(=O)CN(c2ccc(C)cc2)S(=O)(=O)c2c(C)noc2C)c1 | -3.74%
COc1cccc(NC(=O)c2ccccc2SC)c1 | -2.07%
CC(C)c1cc(CN(C)C)c(O)c(C(C)(C)C)c1 | -4.5% [at 5.75 µM]
CSCCC(NC(N)=O)C(=O)N(C)CC(=O)Nc1ccc(C)cc1 (centres undefined) | 0.529%
Cc1noc(C)c1-c1nccc(N2CCOCC2)n1 | 0.7%
O=C(CCCn1c(=O)oc2ccccc21)Nc1cccnc1 | -2.89%
CC(C)(C)C(=O)CCN1C(=O)C2(OCCO2)c2ccccc21 | -1.15%
CC(C)CSC[C@@H]1O[C@H](n2cnc3c(N)nccc32)[C@H](O)[C@@H]1O | -4% [at 5.75 µM]
COc1ccc(C)c(Cn2c(-c3nonc3N)nc3ccccc32)c1 | -2.41%
O=c1c(-c2ccc(F)cc2)nc2cnc(N3CCOCC3)nc2n1-c1ccccc1 | -2.6%
CC/C(=N\O)C(C)(C)/[N+]([O-])=C/c1ccc(Br)cc1 | -3.57%
Cc1ccc(C)n1-c1ccncc1 | -1.08%
COc1ccccc1-c1nnc(SCC(=O)Nc2cc(C)on2)o1 | -4.26%
CCC(=O)c1ccc(OCC(O)CN2C(=O)NC(C)(C)C2=O)cc1 (centres undefined) | 10.9%
COC(=O)c1sc(=S)n(-c2ccccc2)c1N | -0.579%
c1nnc2c3c4c(sc3ncn12)CCC4 | 2.4%
CC(=O)NC(Cc1ccc(F)cc1)C(=O)O (centres undefined) | 1.35%
CCCCc1nc2ccccc2c(NC(=O)CN2CCN(C)CC2)c1CCC | -6.24%
COc1ccc(S(=O)(=O)N2CCCC(C(=O)N3CCN(C)CC3)C2)cc1C (centres undefined) | 0.3%
CCOC(=O)C1CCN(C(=O)C2CCN(S(=O)(=O)N3CCCC3)CC2)CC1 | -0.132%
CCOC(=O)C(C(=O)OCC)C(C#N)c1ccccc1 (centres undefined) | 14.3%
CCCCOc1ccc(C(=O)NCc2ccco2)cc1 | 8.19%
CC[C@@](O)(C(=O)O)c1cc2n(c(=O)c1CO)Cc1cc3ccccc3nc1-2 | -3.6% [at 5.75 µM]
O=c1[nH]c(=O)n([C@H]2C[C@H](O)[C@H](CO)O2)cc1Br | -1.6%

SMILES | activity change, negative = inhibition
Cn1cccc1C1(C(F)(F)F)NCCNC1=O (centres undefined) | -0.082%
Cc1cccc(C)c1NC(=O)N1CC=C(n2c(=O)[nH]c3ccccc32)CC1 | -0.392%
CCCC(=O)C1=C(N(C)c2ccccc2)CC(C)(C)C(C(=O)OC)C1=O (centres undefined) | -2.7%
C[C@H]1O[C@@H](CC(=O)O)Cc2c1c(O)c1c(O)cc(-c3cc(=O)c4c(=O)c5c(c(=O)c=4c3=O)C[C@H](CC(=O)O)O[C@@H]5C)c(O)c1c2O | -3.2% [at 5.75 µM]
COC(=O)c1nc(NC(=O)c2ccc(Cl)cc2)n[nH]1 | 1.67%
CCCCn1nnnc1NCc1cc(OC)c(OC)c(OC)c1 | -0.286%
COc1ccc(CCN2CNc3c(c(=O)n(C)c(=O)n3C)C2)cc1OC | -3.65%
CC(=O)Oc1cccc(N2C(=O)CC(Nc3ccc(N4CCOCC4)cc3)C2=O)c1 (centres undefined) | -7.46%
NC(=O)c1ccc(OC[C@H](O)CN2CC=C(c3ccc(F)cc3)CC2)cc1 | inactive
CC(C)N(C(=O)COC(=O)c1ccccc1C(=O)N1CCN(c2ccc(F)cc2)CC1)C(C)C | 9.33%
CCS(=O)(=O)n1nc(-c2ccccc2)nc1SCc1ccccc1 | -2.9%
O=C(CN1C(=O)CCC1=O)Nc1ccc(S(=O)(=O)N2CCOCC2)cc1 | -0.675%
CC(C)Cc1ccc(S(=O)(=O)N2CCN(C(=O)c3ccco3)CC2)cc1 | -7.76%
CCn1c(-c2cc(OC)ccc2OC)csc1=Nc1c(C)n(C)n(-c2ccccc2)c1=O | -1.83%
COc1ccc(-n2ncc3c(N4CCCc5ccccc54)ncnc32)cc1 | -4.66%
COc1ccc(C(=O)Nc2c(N)nc(SCC(=O)N3CCC(C)CC3)[nH]c2=O)cc1OC | 6.59%
COC(=O)c1ccccc1NC(=O)CSc1ccccn1 | 0.234%
c1ccc(Nc2n[nH]nc2-c2ccccc2)cc1 | -5.69%
Cc1cn(C2C=CC(CO)O2)c(=O)[nH]c1=O (centres undefined) | -3.11%
Cc1ccc2c(CSc3nncs3)cc(=O)oc2c1 | 13.6%
CCCn1c(SCC(N)=O)nnc1C(C)C | -2.16%
COc1ccc(CCNC(=O)CSc2nc(C)nc3c2oc2ccccc23)cc1OC | -0.64%
CCOc1ccc(OCC)c(NC(=O)CSc2nnc(Cn3cnc4ccccc43)n2C)c1 | -2.84%
CC1CCN(Cc2nc3c(c(=O)n(C)c(=O)n3C)n2CCc2ccccc2)CC1 | 13.7%

Source: PubChem BioAssay AID584 (National Center for Advancing Translational Sciences (NCATS), 2007)
